JMJD2A Tudor – blocks the human JMJD2A Tudor domain; 390,000 compounds, 4.4% hits; AlphaScreen JMJD2A-Tudor / H3K4me3 peptide binding; AID 504339; Potency, µM (doses to about 114 µM), hits mostly inhibitors; further: nearly all actives have a fitted effect of over 50% in size
G9a block – G9a (human) methyltransferase inhibition | Potency, µM (series often up to 102 µM), usual class: inhibitors | G9a H3K9 monomethylation, AlphaScreen, 2 h | AID 504332 | 350,000 compounds, 8.8% hits; further: nearly all actives have a fitted effect of over 75% in size
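AlphaScreen read-out: biotin-H3K9 peptide (500 nM) methylation by 20 nM enzyme with 20 uM SAM, 2 h at room temperature after 15 min compound preincubation; anti-monomethyl H3K9 antibody plus donor/acceptor beads, 10 min dark.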
HP1b binding inh – inhibitors of HP1-beta chromodomain binding to methylated histone tails | AID 540317 | 390,000 compounds, 0.56% hits | Potency, µM (highest dose often 114 µM), usual class: inhibitors | AlphaScreen HP1-beta / biotin-H3K9me3 peptide binding | P83916; further: nearly all actives have a fitted effect of over 70% in size
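HP1-beta protein (50 nM final) preincubated 30 min at room temperature with biotinylated H3(1-18)K9me3 peptide (50 nM) in PBS pH 7.4, 0.01% Tween-20, then compound added for 30 min. AlphaScreen streptavidin donor/nickel chelate acceptor beads (10 ug/mL final), 30 min dark, luminescence read.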
PI5P4Ka inh – PI5P4K alpha (human) kinase inhibition | P48426 | PI5P4Kalpha enzyme, ADP-Glo luminescence, 60 min; stronger effect = lower value | max response, % | 330,000 compounds, 1.2% hits; active means max response of -50% or lower; inconclusive means between -30% and -50%; inactive means -30% or higher; further: value at the top dose of about 77 µM
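Compounds were pin-transferred onto PI5P4Kalpha and substrate in HEPES pH 7.4 buffer with EGTA, CHAPS and 5% DMSO. ATP (5 microM final) started the reaction, which ran 60 minutes at room temperature before ADP-Glo detection.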
PLK1 PBD block – inhibitors of human PLK1 polo-box domain binding. Potency, µM, hits mostly inhibitors. P53350. 360,000 compounds, 2.8% hits. Plk1 PBD binding of FITC phosphopeptide, fluorescence polarization; further: series mostly up to about 57 µM; nearly all actives have a fitted effect of over 65% in size
Target sequence (P53350 whole entry, looked up, the tested form may be a part): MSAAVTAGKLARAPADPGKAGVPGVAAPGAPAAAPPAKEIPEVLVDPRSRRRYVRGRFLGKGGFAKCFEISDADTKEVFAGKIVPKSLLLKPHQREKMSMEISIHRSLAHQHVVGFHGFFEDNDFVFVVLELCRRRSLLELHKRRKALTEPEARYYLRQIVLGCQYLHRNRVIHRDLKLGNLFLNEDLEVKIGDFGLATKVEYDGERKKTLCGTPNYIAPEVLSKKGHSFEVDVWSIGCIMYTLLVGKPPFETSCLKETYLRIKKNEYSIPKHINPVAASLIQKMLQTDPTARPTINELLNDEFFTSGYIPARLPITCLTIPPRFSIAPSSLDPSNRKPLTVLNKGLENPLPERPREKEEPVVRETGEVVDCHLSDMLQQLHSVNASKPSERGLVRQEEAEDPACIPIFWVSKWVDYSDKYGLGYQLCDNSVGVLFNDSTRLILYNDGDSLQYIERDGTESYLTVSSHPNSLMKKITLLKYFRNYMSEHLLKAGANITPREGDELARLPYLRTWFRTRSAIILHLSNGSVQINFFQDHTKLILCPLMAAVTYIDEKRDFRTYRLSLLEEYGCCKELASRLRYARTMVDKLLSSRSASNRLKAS
BAZ2B inh – blocks human BAZ2B. AlphaScreen BAZ2B-H3K14Ac peptide displacement. Potency, µM (titrated, usually from 114 µM), hits mostly inhibitors. 360,000 compounds, 4.4% hits. AID 504333; further: nearly all actives have a fitted effect of over 60% in size
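Multi-concentration screen (max 110 uM) measuring displacement of acetylated histone H3 peptide from BAZ2B by AlphaScreen, using 50 nM protein, 50 nM peptide and 10 ug/mL streptavidin donor plus Ni-chelate acceptor beads.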
Of the large screens only hits and unclear results are named; the others gave an inactive call. In the library only some 12% were active in any assay of this set; here they are far more common. Unless noted, the call rests on the fitted dose curve; in most records, active means well fitted curve in the direction sought with a large enough effect; inconclusive means small, poorly fitted or top-dose-only effect, or another doubt; inactive means no such curve, though single readings can be large; an effect the other way counts as inactive or inconclusive.

Nn1c(Cc2cccc3ccccc23)nnc1SCc1ccccc1	none
CCOc1ccc(OCC)c(NC(=O)c2cnn(-c3ccc(F)cc3)c2-n2cccc2)c1	none (no result: PI5P4Ka inh, PLK1 PBD block)
CN(C)c1ccc(CNC(=O)CN2C(=O)CCn3nc(-c4cn(C)c5ccccc45)cc32)cc1	JMJD2A Tudor 50µM, G9a block inconclusive, BAZ2B inh 45µM (no result: PI5P4Ka inh, PLK1 PBD block)
CN(C(=O)c1cc2nc(-c3ccco3)cc(C(F)(F)F)n2n1)C1CCCCC1	G9a block 56µM (no result: PI5P4Ka inh)
C=CCNC(=O)C(C)Sc1ccc(Cl)cc1 (stereo not drawn)	PLK1 PBD block 29.9µM
COc1ccc(/C=C/C(=O)Nc2nc3n(n2)C(c2ccccc2)C=C(c2ccccc2)N3)cc1 (stereo not drawn)	none (no result: PI5P4Ka inh, PLK1 PBD block)
COc1ccc(C(=O)Nc2cc3c4c(c2)CC(=O)N4CCC3)cc1	none
CCOc1ccccc1NC(=O)Cn1c(=O)n(Cc2cccs2)c(=O)c2cccnc21	none (no result: PI5P4Ka inh, PLK1 PBD block)
CCCc1cc(=O)[nH]c(SCC(=O)c2c[nH]c3ccccc23)n1	HP1b binding inh inconclusive, PLK1 PBD block 19µM
CN(C)c1ccc(/C=C/c2ccc3ccccc3n2)cc1	JMJD2A Tudor inconclusive, G9a block 45µM, BAZ2B inh 50µM
Cc1ccc(S(=O)(=O)Nc2c(C(=O)O)[nH]c3ccccc23)c(C)c1	JMJD2A Tudor 56.2µM, G9a block inconclusive, HP1b binding inh inconclusive, PLK1 PBD block 26.7µM, BAZ2B inh inconclusive
COCCNC(=O)CN(Cc1ccc2c(c1)OCO2)C(=O)CCC(=O)Nc1nccs1	JMJD2A Tudor 28µM, PI5P4Ka inh inconclusive, PLK1 PBD block 3.4µM
Cc1ccc(S(=O)(=O)CCC(=O)NCCN2C(=O)S/C(=C\c3ccccc3)C2=O)cc1	none
CCOC1=C(C#N)CC2(CC1)c1ccccc1-c1ccccc12	none (no result: G9a block, BAZ2B inh)
CCC(=O)N1CCc2cc(S(=O)(=O)CCC(=O)Nc3cccc(F)c3)ccc21	G9a block 22µM, PLK1 PBD block inconclusive
CCN(CC)CCCNC(=O)c1ccc(Cn2c(SCc3ccccc3)nc3cccnc32)cc1	none (no result: PI5P4Ka inh, PLK1 PBD block)
CCN1CCN(Cc2ccc(OC)c(OCc3ccccc3)c2)CC1	G9a block inconclusive (no result: PI5P4Ka inh)
O=C(Nc1ccccc1C(=O)N1CCN(Cc2ccccc2)CC1)c1ccc(F)cc1	none
CCCCN1CC2([N+](=O)[O-])C=CC(=O)C([N+](=O)[O-])(C1)C2CC(=O)c1ccccc1 (stereo not drawn)	G9a block 45µM
O=C(Nc1nc(-c2ccccc2)c(-c2ccccc2)o1)c1ccc(F)cc1	HP1b binding inh inconclusive, PLK1 PBD block 3µM
CCC1(c2ccc(F)cc2)NC(=O)N(CC(=O)Nc2ccccc2Cl)C1=O (stereo not drawn)	none
CC1CCCCN1S(=O)(=O)c1ccccc1[N+](=O)[O-] (stereo not drawn)	none
CCOC(=O)c1[nH]c(C)c(C)c1C	JMJD2A Tudor 79µM, PLK1 PBD block inconclusive, BAZ2B inh inconclusive
Cc1cc(C)cc(Cn2cc(CN3CC(N4CCN(Cc5ccccc5F)CC4)CS3(=O)=O)nn2)c1 (stereo not drawn)	none (no result: JMJD2A Tudor, G9a block, HP1b binding inh, BAZ2B inh)
Cc1c(-c2ccc(/C=N/NC(=O)C(=O)Nc3ccccc3F)o2)cccc1[N+](=O)[O-]	none
COc1ccc(CCNC(=O)c2ccc(-n3c(C)cc4c3CCC(C)C4)cc2)cc1OC (stereo not drawn)	none (no result: PI5P4Ka inh, PLK1 PBD block)
CCOc1ccc(S(=O)(=O)N(CC)CC(=O)NC2CC2)cc1	none
O=C1NN(c2ccccc2)C(=O)/C1=C\c1ccc(-c2cc([N+](=O)[O-])ccc2O)o1	JMJD2A Tudor 50.1µM, HP1b binding inh 44.7µM, PI5P4Ka inh -68.7, PLK1 PBD block inconclusive, BAZ2B inh 31.6µM (no result: G9a block)
CC(=O)N1CCN(S(=O)(=O)c2ccc(C)cc2)C1c1ccc(N(C)C)cc1 (stereo not drawn)	JMJD2A Tudor inconclusive
CC(C)NC(=S)N/N=C1\CCCCC1C1CCCCC1 (stereo not drawn)	JMJD2A Tudor inconclusive, G9a block 22µM, PLK1 PBD block inconclusive, BAZ2B inh inconclusive (no result: PI5P4Ka inh)
Cc1ccc(-c2nn(-c3ccccc3)cc2C(=O)N2CCN(C3CCS(=O)(=O)C3)CC2)cc1 (stereo not drawn)	G9a block 7.08µM
CC(=O)c1ccc(N2CCN(C(=O)CCS(=O)(=O)c3ccc(C)cc3)CC2)cc1	none
CCC1CN(C(=O)N2CCC(C(=O)NCc3cccc(F)c3)CC2)c2cc(C)ccc2O1 (stereo not drawn)	G9a block inconclusive, BAZ2B inh inconclusive (no result: PI5P4Ka inh, PLK1 PBD block)

Source: PubChem (National Center for Advancing Translational Sciences (NCATS))
